Assay results as given in PubChem BioAssay (EPA / NIEHS).
Results filed as inconclusive are left out. Active and inactive are the calls of the source. Rule for the calls, unless noted: active = hit-call score of the fitted dose curve at least 0.9, where 1 is the maximum; inconclusive = response in the unintended direction; inactive = score below 0.9.

Columns and labels:
[1] = TOX21_p53_BLA_p2_viability: Viability Assessment in the Tox21 HCT-116 p53 Agonism Beta-lactamase Assay, Phase 2 (AID 2283591);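 note: compound exposure lasted 16 h at 37 °C; actives lower the ATP signal meaning cytotoxicity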
Outline: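 HCT-116 p53-bla cells (4000/well) rested 5 h at 37C, then received compounds in DMSO (217-fold dilution) for 16 h at 37C, 5% CO2. After the CCF4 read, CellTiter-Glo was added; ATP luminescence was read after 30 min at room temperature.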

[2] = molecular target: Cellular tumor antigen p53 (Homo sapiens) (UniProt P04637); assay: TOX21_p53_BLA_p2_ratio: Tox21 HCT-116 p53 Agonism Beta-lactamase Assay, Ratio, Phase 2 (AID 2283592)
Chain of Cellular tumor antigen p53 (Homo sapiens) (P04637 whole entry, looked up): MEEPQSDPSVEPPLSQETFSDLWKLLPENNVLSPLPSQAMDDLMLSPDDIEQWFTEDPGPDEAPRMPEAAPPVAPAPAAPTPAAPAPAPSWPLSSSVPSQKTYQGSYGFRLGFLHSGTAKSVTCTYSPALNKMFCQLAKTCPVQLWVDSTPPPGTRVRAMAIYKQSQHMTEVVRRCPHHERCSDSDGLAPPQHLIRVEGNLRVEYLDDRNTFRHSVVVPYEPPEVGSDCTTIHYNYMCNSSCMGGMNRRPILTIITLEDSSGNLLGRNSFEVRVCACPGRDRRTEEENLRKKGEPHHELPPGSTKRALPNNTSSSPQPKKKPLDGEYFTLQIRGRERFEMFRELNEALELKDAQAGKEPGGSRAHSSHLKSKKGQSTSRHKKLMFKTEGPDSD
Outline: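 Human colon HCT116 cells with an inducible p53 beta-lactamase reporter are exposed to test chemicals for 16 h at 37C. Reporter induction is read as the 460/530 nm emission ratio after CCF4-AM loading, normalized to DMSO.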

[3] = molecular target: Cellular tumor antigen p53 (Homo sapiens) (UniProt P04637); assay: TOX21_p53_BLA_p3_ratio: Tox21 HCT-116 p53 Agonism Beta-lactamase Assay, Ratio, Phase 3 (AID 2283596)
Outline: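 HCT116 p53-bla cells (4000/well) given compound in DMSO (217-fold dilution) after 5 h, incubated 16 h at 37C. CCF4-AM substrate 2 h at room temperature; 460/530 nm emission ratio, gain fitted against DMSO.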

[4] = molecular target: Cellular tumor antigen p53 (Homo sapiens) (UniProt P04637); assay: TOX21_p53_BLA_p5_ratio: Tox21 HCT-116 p53 Agonism Beta-lactamase Assay, Ratio, Phase 5 (AID 2283599)
Outline: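 HCT-116 cells carrying a p53-inducible beta-lactamase reporter were seeded at 4000 cells/well and dosed after 5 h with compound in DMSO (217-fold dilution). After 16 h at 37C, CCF4-AM substrate was added for 2 h, and the 460/530 nm emission ratio was scored as gain-of-signal versus DMSO.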

[5] = molecular target: Cellular tumor antigen p53 (Homo sapiens) (UniProt P04637); assay: TOX21_p53_BLA_p4_ratio: Tox21 HCT-116 p53 Agonism Beta-lactamase Assay, Ratio, Phase 4 (AID 2283601)
Outline: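 HCT116 cells carrying an inducible beta-lactamase reporter were plated at 4000 cells/well, rested 5 h, then exposed to compounds in DMSO (217-fold dilution) for 16 h at 37C. CCF4-AM substrate was loaded 2 h at room temperature; 460/530 nm emission ratio scored gain-of-signal versus DMSO.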

[6] = TOX21_p53_BLA_p5_viability: Viability Assessment in the Tox21 HCT-116 p53 Agonism Beta-lactamase Assay, Phase 5 (AID 2283600)
Outline: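 Seeded cells (4000/well) settle 5 h before compound addition. Plates then incubate 16 h at 37C, receive FRET substrate for 2 h, and finally CellTiter-Glo, with luminescence measured after a 30 min room-temperature incubation.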

[7] = tested on: Brachyury (BRA) Protein Expression, Deisenroth Lab, TBXT (gene 6862); assay: CCTE_Deisenroth_DEVTOX-GLR_legacy_Bra: (Legacy) CCTE's DevTox GLR-Endo Assay Evaluation of Brachyury (BRA) Protein Expression, Deisenroth Lab (AID 2284329; active = hit-call score of the fitted dose curve at least 0.9, where 1 is the maximum; inactive = score below 0.9)
Outline: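 RUES2-GLR human pluripotent cells differentiated 48 h with two 24-h-interval chemical exposures (1 nM - 200 uM, 10 points); fixed, nuclear-stained, imaged. Bra+ cell percentage (intensity 5x BMAD above pluripotent control median) fitted relative to 0.2% DMSO.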

[8] = tested on: SRY-box transcription factor 17 (SOX17) Protein Expression, Deisenroth Lab, SOX17 (gene 64321); assay: CCTE_Deisenroth_DEVTOX-GLR_legacy_Sox17: (Legacy) CCTE's DevTox GLR-Endo Assay Evaluation of SRY-box transcription factor 17 (SOX17) Protein Expression, Deisenroth Lab (AID 2284341; active = hit-call score of the fitted dose curve at least 0.9, where 1 is the maximum; inactive = score below 0.9); conditions: actives raise or lower the signal
Outline: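 RUES2-GLR human pluripotent cells, seeded 24 h, then differentiated 48 h in defined media with two chemical exposures 24 h apart (1 nM - 200 uM, 10 points). Sox17+ fraction from high-content fluorescence imaging; bidirectional fit versus 0.2% DMSO.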

[9] = tested on: SRY-box transcription factor 2 (SOX2) Protein Expression, Deisenroth Lab, SOX2 (gene 6657); assay: CCTE_Deisenroth_DEVTOX-GLR_legacy_Sox2: (Legacy) CCTE's DevTox GLR-Endo Assay Evaluation of SRY-box transcription factor 2 (SOX2) Protein Expression, Deisenroth Lab (AID 2284346; active = hit-call score of the fitted dose curve at least 0.9, where 1 is the maximum; inactive = score below 0.9)
Outline: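 RUES2-GLR human pluripotent cells seeded 24 h, then differentiated 48 h in defined media with two chemical doses 24 h apart (10-point, 1 nM–200 uM). Fixed, nuclear-stained, imaged; % Sox2+ cells (>5x BMAD over endoderm control median), DMSO-subtracted, fitted upward.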

[10] = tested on: Brachyury (BRA) Protein Expression, TBXT (gene 6862); assay: CCTE_Deisenroth_DEVTOX-GLR_Endo_BRA: CCTE's DevTox GLR-Endo Assay Evaluation of Brachyury (BRA) Protein Expression, Deisenroth Lab (AID 2284417; active = hit-call score of the fitted dose curve at least 0.9, where 1 is the maximum; inactive = score below 0.9)
Outline: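 RUES2-GLR human pluripotent cells, seeded 24 h, then differentiated 48 h in defined media with two chemical exposures 24 h apart (10-point series, 1 nM - 200 uM). Fixed, nuclear-stained, imaged; endpoint is percent BRA+ cells minus 0.2% DMSO control.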

[11] = CCTE_Deisenroth_DEVTOX-GLR_Endo_CellCount: Viability Assessment in CCTE's DevTox GLR-Endo Assay, Deisenroth Lab (AID 2284420; active = hit-call score of the fitted dose curve at least 0.9, where 1 is the maximum; inactive = score below 0.9)
Outline: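 Measured 48 h after dosing: fluorescent nuclei counted by imaging in human RUES2-GLR cells under defined differentiation media, tested at 1 nM - 200 uM. Values are percent cell-count change relative to 0.2% DMSO.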

[12] = tested on: SRY-box transcription factor 17 (SOX17) Protein Expression, Deisenroth Lab, SOX17 (gene 64321); assay: CCTE_Deisenroth_DEVTOX-GLR_Pluri_SOX17: CCTE's DevTox GLR-Pluri Assay Evaluation of SRY-box transcription factor 17 (SOX17) Protein Expression, Deisenroth Lab (AID 2284427)
Outline: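 Using an inducible fluorescent SOX17 reporter in human pluripotent RUES2-GLR cells, compounds (1 nM - 200 uM) were given twice over 48 h differentiation. Percent SOX17+ cells minus DMSO control came from high-content image analysis.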

[13] = tested on: SRY-box transcription factor 2 (SOX2) Protein Expression, Deisenroth Lab, SOX2 (gene 6657); assay: CCTE_Deisenroth_DEVTOX-GLR_Pluri_SOX2: CCTE's DevTox GLR-Pluri Assay Evaluation of SRY-box transcription factor 2 (SOX2) Protein Expression, Deisenroth Lab (AID 2284428; active = hit-call score of the fitted dose curve at least 0.9, where 1 is the maximum; inactive = score below 0.9)
Outline: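 Percent SOX2+ RUES2-GLR cells, determined by fluorescence microscopy after 48 h and two 24-h-interval chemical exposures spanning 1 nM–200 uM, served as the endpoint. Values are expressed relative to 0.2% DMSO; total cell counts assessed viability.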

[14] = tested on: Brachyury (BRA) Protein Expression, Deisenroth Lab, TBXT (gene 6862); assay: CCTE_Deisenroth_DEVTOX-GLR_Pluri_BRA: CCTE's DevTox GLR-Pluri Assay Evaluation of Brachyury (BRA) Protein Expression, Deisenroth Lab (AID 2284429)
Outline: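 Human pluripotent RUES2-GLR cells, seeded 24 h, were differentiated 48 h in defined media with two chemical doses at 24-h intervals (10-point, 1 nM - 200 uM). Readout: percent BRA+ cells by fluorescent reporter imaging, minus 0.2% DMSO control.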

[15] = CCTE_Deisenroth_DEVTOX-GLR_Pluri_CellCount: Viability Assessment in CCTE's DevTox GLR-Pluri Assay Evaluation of Total Cell Counts, Deisenroth Lab (AID 2284430; active = hit-call score of the fitted dose curve at least 0.9, where 1 is the maximum; inactive = score below 0.9)
Outline: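 RUES2-GLR human pluripotent cells, seeded 24 h, then differentiated 48 h with two chemical exposures 24 h apart; 10-point series 1 nM - 200 uM. Fixed, nuclear-stained, imaged (5 fields/well); nuclei count as % change vs 0.2% DMSO.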

PGR (gene 5241) [16] = molecular target: PGR (gene 5241) (UniProt P06401); assay: TOX21_PR_BLA_Followup_Agonist_ratio: Tox21 HEK293 Progesterone Receptor (PR) Agonism Beta-lactamase Follow-Up Assay, Ratio (AID 2283933)
Chain of PGR (gene 5241) (P06401 whole entry, looked up): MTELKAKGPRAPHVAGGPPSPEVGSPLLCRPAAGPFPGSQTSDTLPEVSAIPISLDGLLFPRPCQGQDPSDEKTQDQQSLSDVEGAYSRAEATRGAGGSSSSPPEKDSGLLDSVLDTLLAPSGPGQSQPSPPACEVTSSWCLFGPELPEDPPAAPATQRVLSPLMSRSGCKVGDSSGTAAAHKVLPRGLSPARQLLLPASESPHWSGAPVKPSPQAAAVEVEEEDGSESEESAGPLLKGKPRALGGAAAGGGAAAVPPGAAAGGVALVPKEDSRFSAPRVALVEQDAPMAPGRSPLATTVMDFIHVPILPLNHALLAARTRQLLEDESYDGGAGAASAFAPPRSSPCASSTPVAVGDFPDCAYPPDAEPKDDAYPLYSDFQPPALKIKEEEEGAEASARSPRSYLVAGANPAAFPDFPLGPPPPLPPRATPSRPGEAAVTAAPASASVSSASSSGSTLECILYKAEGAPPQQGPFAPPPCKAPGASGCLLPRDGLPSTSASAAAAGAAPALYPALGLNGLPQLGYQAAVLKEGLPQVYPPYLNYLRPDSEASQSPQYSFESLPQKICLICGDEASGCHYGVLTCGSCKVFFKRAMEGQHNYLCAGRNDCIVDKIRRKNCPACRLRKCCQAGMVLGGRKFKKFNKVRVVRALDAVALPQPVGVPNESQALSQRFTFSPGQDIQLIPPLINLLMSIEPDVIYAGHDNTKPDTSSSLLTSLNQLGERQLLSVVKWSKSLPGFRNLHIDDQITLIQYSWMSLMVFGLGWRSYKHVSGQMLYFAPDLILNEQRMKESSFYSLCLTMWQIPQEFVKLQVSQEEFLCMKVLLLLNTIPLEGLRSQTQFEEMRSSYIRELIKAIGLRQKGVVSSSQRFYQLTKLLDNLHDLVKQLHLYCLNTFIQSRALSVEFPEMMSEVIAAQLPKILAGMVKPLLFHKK
Outline: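 HEK293T PR-UAS-bla, 2% CS-FBS; 6 hr preincubation, cpd/DMSO pinned, 16 hr 37C/5% CO2; LiveBLAzer B/G 2 hr RT; FRET ch2/ch1 ratio, agonist direction vs DMSO. Viability by CellTiter-Glo in same wells.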

PGR (gene 5241) [17] = molecular target: PGR (gene 5241) (UniProt P06401); assay: TOX21_PR_BLA_Followup_Antagonist_ratio: Tox21 HEK293 Progesterone Receptor (PR) Antagonism Beta-lactamase Follow-Up Assay, Ratio (AID 2283934)
Outline: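 HEK293T PR-UAS-bla, 2% CS-FBS; 6 hr plating, then cpd + R5020 (1 nM final), 16 hr 37C/5% CO2. B/G FRET substrate 2 h RT. Ratio ch2/ch1 vs DMSO; CellTiter-Glo viability multiplexed, autofluorescence checked.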

[18] = TOX21_PR_BLA_Followup_Agonist_viability: Viability Assessment in the Tox21 HEK293 Progesterone Receptor (PR) Agonism Beta-lactamase Follow-Up Assay (AID 2283935);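 note: signal loss means lower viability so actives are cytotoxic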
Outline: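 HEK293T PR-UAS-bla, 3,000 cells/well, 2% CS-FBS; 6 hr pre-incubation; cpd in DMSO, 16 hr 37C; LiveBLAzer 2 hr RT, then CellTiter-Glo 30 min RT, luminescence. Decrease = lost viability.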

[19] = TOX21_PR_BLA_Followup_Antagonist_viability: Viability Assessment in the Tox21 HEK293 Progesterone Receptor (PR) Antagonism Beta-lactamase Follow-Up Assay (AID 2283936);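 note: hits lower the luminescence signal meaning cytotoxicity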
Outline: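 PR-UAS-bla HEK293T cells (3,000/well, 2% charcoal-stripped FBS) given compound plus R5020 agonist, 16 h at 37C. CellTiter-Glo added after bla read, 30 min at room temperature; luminescence loss indicates cytotoxicity.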

PGR (gene 5241) [20] = molecular target: PGR (gene 5241) (UniProt P06401); assay: TOX21_PR_LUC_Followup_Agonist: Tox21 HEK293 Progesterone Receptor (PR) Agonism Luciferase Follow-Up Assay (AID 2283937; active = hit-call score of the fitted dose curve at least 0.9, where 1 is the maximum; inactive = score below 0.9)
Outline: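 Cells: HEK293-PR-A-luc, 3,000/well, 10% charcoal-stripped FBS assay medium. Compound added after 5 h; 16 h, 37C, 0% CO2. ONE-Glo luciferase, luminescence. Positive fit vs DMSO.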

PGR (gene 5241) [21] = molecular target: PGR (gene 5241) (UniProt P06401); assay: TOX21_PR_LUC_Followup_Antagonist: Tox21 HEK293 Progesterone Receptor (PR) Antagonism Luciferase Follow-Up Assay (AID 2283938);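 note: curve fitted upward as signal gain over DMSO baseline despite antagonist label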
Outline: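 Luciferase reporter in HEK293-PR-A-luc cells: 16 h compound treatment at 37C, ONE-Glo luminescence detection, DMSO as negative control and baseline.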

[22] = TOX21_PR_LUC_Followup_Antagonist_viability: Viability Assessment in the Tox21 HEK293 Progesterone Receptor (PR) Antagonism Luciferase Follow-Up Assay (AID 2283940)
Outline: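 Multiplexed viability counter-screen: after 5 days in charcoal-stripped-FBS medium, HEK293-PR-A-luc cells are plated, pinned with DMSO-dissolved compounds for 16 h at 37C, and ATP content is quantified luminescently via CellTiter-Glo.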

[23] = TOX21_PR_LUC_Followup_Agonist_viability: Viability Assessment in the Tox21 HEK293 Progesterone Receptor (PR) Agonism Luciferase Follow-Up Assay (AID 2283941);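 note: loss of signal means cytotoxicity so actives lower viability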
Outline: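 Cells were kept 5 days in charcoal-stripped serum medium before plating HEK293-PR-A-luc at 3,000 cells/well. After 5 h they received DMSO-dissolved compound and incubated 16 h at 37C. Viability was taken from CellTiter-Glo ATP luminescence.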

Measured: AC50

Cc1cccc([N+](=O)[O-])c1C(=O)O
inactive: [1] | [2] | [3] | [4] | [5]

NC[C@@H]1O[C@H](O[C@H]2[C@@H](O)[C@H](O[C@@H]3[C@@H](O)[C@H](N)C[C@H](N)[C@H]3O[C@H]3O[C@H](CO)[C@@H](O)[C@H](O)[C@H]3N)O[C@@H]2CO)[C@H](N)[C@@H](O)[C@@H]1O
inactive: [1] | [2] | [3] | [4] | [5]

Cc1cc2c(OCC(CNC(C)(C)C)OC(=O)c3ccccc3)cccc2[nH]1 (stereo not given)
inactive: [1] | [2] | [3] | [6]

CC1(C)[C@H](C(=O)O)N2C(=O)C[C@H]2S1(=O)=O
inactive: [1] | [2] | [3] | [4] | [5]

CN(C)CCC=C1c2ccccc2CSc2ccccc21
active: [5] 16600 nM
inactive: [1] | [2] | [3] | [4]

CC(=C(CCOP(=O)(O)O)SC(=O)c1ccccc1)N(C=O)Cc1cnc(C)nc1N
inactive: [1] | [2] | [3] | [4] | [5]

Nc1cccc2c1CN(C1CCC(=O)NC1=O)C2=O (stereo not given)
inactive: [1] | [2] | [3] | [4] | [5] | [7] | [9] | [12] | [14] | [15]
active: [8] 328 nM | [10] 5.03 nM | [11] 132 nM | [13] 28.7 nM

COC(=O)CCCCCCCCC(=O)OC
inactive: [1] | [2] | [3] | [4] | [5]

O=C(Cl)c1ccccc1[N+](=O)[O-]
inactive: [1] | [2] | [3] | [6]

Cc1cccc(Br)c1
inactive: [1] | [2] | [3] | [4] | [5]

CCn1c2ccccc2c2cc([N+](=O)[O-])ccc21
inactive: [1] | [2] | [3] | [4] | [5] | PGR (gene 5241) [16] | [18] | [19] | PGR (gene 5241) [20] | [22] | [23]
active: PGR (gene 5241) [17] 6290 nM | PGR (gene 5241) [21] 8060 nM

CC[C@@H](C(=O)[C@@H](C)[C@@H](O)[C@H](C)[C@@H]1O[C@@H]([C@@H](CC)C(=O)O)CC[C@@H]1C)[C@H]1O[C@]2(C=C[C@@H](O)[C@]3(CC[C@@](C)([C@H]4CC[C@](O)(CC)[C@H](C)O4)O3)O2)[C@H](C)C[C@@H]1C
inactive: [1] | [2] | [3] | [4] | [5]

OC[C@@H](O)C(O)[C@H](O)CO
inactive: [1] | [2] | [3] | [4] | [5]
